Read-out in assay [1]: Monokine induced gamma interferon (MIG), CXCL9 (gene 4283)
The assay is described as follows: BSK_SAg_MIG: BioMAP Diversity Plus: SAg Assay for Monokine induced gamma interferon (MIG) Biomarker Activity (AID 2283092). To be noted: primary human HUVEC with PBMC; actives raise or lower the signal. The procedure, abridged:
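Endothelial cells and PBMC were co-cultured, exposed to test chemicals, and sampled 24 h later. MIG was measured by ELISA, and responses were fitted in both directions relative to DMSO.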

Assay [2] can be described thus: BSK_SAg_PBMCCytotoxicity: PBMC Cytotoxicity Assessment in the BioMAP Diversity Plus: SAg Assay (AID 2283093).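 Further: PBMC viability measured as Alamar Blue reduction fluorescence at 546/580 nm; fitted both ways against DMSO so a hit may be loss or gain of signal.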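 On AC50: PBMC superantigen activated with SEB plus TSST-1 one hour after compound addition.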 To be noted: primary human HUVEC with PBMC. The procedure, abridged:
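Compound added to 75,000 PBMC/well for 1 h; SEB and TSST-1 then added at 20 ng/mL final each; 90 h incubation; Alamar Blue 6 h; read 546/580 nm ex/em. Activity fitted bidirectionally relative to DMSO baseline.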

Read-out in assay [3]: Interleukin-8 (IL8), CXCL8 (gene 3576)
Kind of assay: BSK_SAg_IL8: BioMAP Diversity Plus: SAg Assay for Interleukin-8 (IL8) Biomarker Activity (AID 2283094). The settings on record: primary human HUVEC with PBMC; actives raise or lower the signal. The procedure, abridged: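 ELISA read-out of IL-8 in a primary human vascular co-culture (umbilical vein endothelium plus PBMC), taken 24 h after compound addition. Values derive from bidirectional fits against DMSO negative controls.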

Assay [4] is described as follows: BSK_SAg_Proliferation: Cell Proliferation Assessment in the BioMAP Diversity Plus: SAg Assay (AID 2283095).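 Further: relative cell number as total protein by SRB absorbance in sub-confluent culture.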 The settings on record: primary human HUVEC with PBMC. In short, it runs like this: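 Cells (endothelium plus PBMC, human primary) were dosed with chemical, cultured 96 h, fixed in 10% TCA and stained with 0.1% SRB. Absorbance at 560 nm gave relative protein, fitted bidirectionally relative to DMSO.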

Assay [5] is described as follows: BSK_SAg_SRB: Viability Assessment in the BioMAP Diversity Plus: SAg Assay (AID 2283096).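 Further: cells read one day after compound addition; hits may be either gain or loss of signal compared with DMSO.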 To be noted: primary human HUVEC with PBMC. The procedure, abridged:
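Total protein by sulforhodamine B staining, 24 h after dosing, in HUVEC–PBMC co-culture; DMSO-referenced bidirectional fitting.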

In assay [6] the target is human CYP2A6, CYP2A6 (gene 1548) (UniProt P11509). The assay is described as follows: NVS_ADME_hCYP2A6: NovaScreen (NVS) CYP450-related Enzyme Activity (ADME) Assay for human CYP2A6 (AID 2283099; active means hit-call score of the fitted dose curve at least 0.9, where 1 is the maximum). The procedure, abridged:
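Recombinant human CYP2A6 expressed in insect cells, cell-free; fluorogenic substrate turnover read by fluorescence intensity 0.5 h after dosing. Primary screen 10 uM in duplicate, then concentration-response up to 20 uM; acetonitrile as negative control.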

The target in assay [7] is human CYP2B6, CYP2B6 (gene 1555) (UniProt P20813). The assay is described as follows: NVS_ADME_hCYP2B6: NovaScreen (NVS) CYP450-related Enzyme Activity (ADME) Assay for human CYP2B6 (AID 2283101; active means hit-call score of the fitted dose curve at least 0.9, where 1 is the maximum). In short, it runs like this: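 Cell-free recombinant enzyme assay with a fluorogenic substrate; fluorescence intensity read 1 hour after dosing. Loss of signal relative to acetonitrile negative control indicates inhibition. Primary screen run in duplicate at 10 uM, actives then tested in concentration series.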

Assay [8] deals with Cytochrome P450 2C18 (Homo sapiens) (UniProt P33260). Kind of assay: NVS_ADME_hCYP2C18: NovaScreen (NVS) CYP450-related Enzyme Activity (ADME) Assay for human CYP2C18 (AID 2283103). In short, it runs like this: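 Cell-free recombinant human CYP2C18 with fluorogenic substrate; fluorescence intensity read 0.5 h after dosing. Single-point screen at 10 uM in duplicate, then concentration-response up to 20 uM; loss of signal fitted against acetonitrile baseline.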

Assay [9] addresses Cytochrome P450 2C19 (Homo sapiens) (UniProt P33261). Kind of assay: NVS_ADME_hCYP2C19: NovaScreen (NVS) CYP450-related Enzyme Activity (ADME) Assay for human CYP2C19 (AID 2283113; active means hit-call score of the fitted dose curve at least 0.9, where 1 is the maximum;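 further: potency for inhibition seen as loss of fluorescent signal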). In short, it runs like this:
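Cell-free recombinant human CYP2C19 from insect cells, fluorescent substrate; activity read by fluorescence intensity 1 h after dosing. Primary screen in duplicate at 10 uM; actives retested in concentration series. Signal loss versus acetonitrile negative control.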

Assay [10] deals with rat CYP2A1, Cyp2a1 (gene 24894) (UniProt P11711). The assay is described as follows: NVS_ADME_rCYP2A1: NovaScreen (NVS) CYP450-related Enzyme Activity (ADME) Assay for rat CYP2A1 (AID 2283114). The procedure, abridged: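 Recombinant rat CYP2A1, cell-free, fluorogenic substrate turnover read by fluorescence intensity 0.75 h after dosing. Primary screen at 10 uM in duplicate; actives rerun as concentration-response up to 20 uM; loss of signal versus acetonitrile control.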

Assay [11] concerns the target human CYP4F12, CYP4F12 (gene 66002) (UniProt Q9HCS2). The assay is described as follows: NVS_ADME_hCYP4F12: NovaScreen (NVS) CYP450-related Enzyme Activity (ADME) Assay for human CYP4F12 (AID 2283111; active means hit-call score of the fitted dose curve at least 0.9, where 1 is the maximum). The procedure, abridged: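 Cell-free fluorescence assay of recombinant human CYP4F12 activity on a specific substrate, read 0.5 h after dosing. Primary screen in duplicate at 10 uM, then concentration series for actives; loss of signal fitted against acetonitrile negative control.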

Assay [12] concerns the target human CYP19A1, CYP19A1 (gene 1588) (UniProt P11511). The assay is described as follows: NVS_ADME_hCYP19A1: NovaScreen (NVS) CYP450-related Enzyme Activity (ADME) Assay for human CYP19A1 (AID 2283098; active means hit-call score of the fitted dose curve at least 0.9, where 1 is the maximum;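 on AC50: potency for inhibitors seen as loss of fluorescent enzyme signal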). The procedure, abridged:
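Biochem, cell-free; recombinant enzyme + specific substrate; fluorescence intensity at 0.5 h post-dose; 10 uM duplicate primary, conc. series for actives; acetonitrile = negative control/baseline; positive and negative controls on every plate.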

Assay [13] deals with human CYP2C8, CYP2C8 (gene 1558) (UniProt P10632). The assay is described as follows: NVS_ADME_hCYP2C8: NovaScreen (NVS) CYP450-related Enzyme Activity (ADME) Assay for human CYP2C8 (AID 2283104). The procedure, abridged:
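Recombinant human CYP2C8 with fluorogenic substrate, 0.5 h, fluorescence intensity; signal loss fitted versus acetonitrile. Screened in duplicate at 10 uM, then actives run in concentration-response up to 20 uM.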

Assay [14] addresses Cytochrome P450 3A4 (Homo sapiens) (UniProt P08684). The assay is described as follows: NVS_ADME_hCYP3A4: NovaScreen (NVS) CYP450-related Enzyme Activity (ADME) Assay for human CYP3A4 (AID 2283110; active means hit-call score of the fitted dose curve at least 0.9, where 1 is the maximum). The procedure, abridged:
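Compounds were first screened in duplicate at 10 uM against recombinant CYP3A4 produced in insect cells, then actives were run in concentration series. Enzyme activity was measured by fluorescence after 0.33 hour, with acetonitrile as baseline.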

The target of assay [15] is human CYP1A1, CYP1A1 (gene 1543) (UniProt P04798). Kind of assay: NVS_ADME_hCYP1A1: NovaScreen (NVS) CYP450-related Enzyme Activity (ADME) Assay for human CYP1A1 (AID 2283100; active means hit-call score of the fitted dose curve at least 0.9, where 1 is the maximum). The procedure, abridged: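 Recombinant CYP1A1 with a fluorogenic substrate, cell-free, read 1 h after dosing; acetonitrile as negative control. Single-concentration screen at 10 uM in duplicate, then concentration-response up to 20 uM for chemicals meeting ~30% inhibition threshold.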

In assay [16] the target is human CYP1A2, CYP1A2 (gene 1544) (UniProt P05177). Kind of assay: NVS_ADME_hCYP1A2: NovaScreen (NVS) CYP450-related Enzyme Activity (ADME) Assay for human CYP1A2 (AID 2283102; active means hit-call score of the fitted dose curve at least 0.9, where 1 is the maximum;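 further: potency for inhibition since loss of fluorescence marks reduced CYP1A2 activity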). In short, it runs like this: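 Recombinant human CYP1A2 from insect cells, cell-free, fluorogenic substrate; read 0.5 h after dosing with loss of fluorescence signal indicating inhibition. Primary screen in duplicate at 10 uM, acetonitrile as negative control.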

Assay [17] deals with human CYP2J2, CYP2J2 (gene 1573) (UniProt P51589). Kind of assay: NVS_ADME_hCYP2J2: NovaScreen (NVS) CYP450-related Enzyme Activity (ADME) Assay for human CYP2J2 (AID 2283106; active means hit-call score of the fitted dose curve at least 0.9, where 1 is the maximum). In short, it runs like this: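 Cell-free assay of recombinant CYP2J2 with a fluorogenic substrate, read 1 h after dosing; loss of signal versus acetonitrile. Primary screen at 10 uM in duplicate, then concentration-response up to 20 uM for chemicals passing threshold (e.g., 30% inhibition).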

For assay [18], the target named is human CYP2D6, CYP2D6 (gene 1565) (UniProt P10635). The assay is described as follows: NVS_ADME_hCYP2D6: NovaScreen (NVS) CYP450-related Enzyme Activity (ADME) Assay for human CYP2D6 (AID 2283107; active means hit-call score of the fitted dose curve at least 0.9, where 1 is the maximum). In short, it runs like this:
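Cell-free assay using recombinant human CYP2D6 expressed in insect cells, with a fluorogenic substrate read after 1 h. Primary screen in duplicate at 10 uM; actives followed up in concentration series. Loss of signal fitted relative to acetonitrile.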

Assay [19] addresses rat CYP1A2, Cyp1a2 (gene 24297) (UniProt P04799). Kind of assay: NVS_ADME_rCYP1A2: NovaScreen (NVS) CYP450-related Enzyme Activity (ADME) Assay for rat CYP1A2 (AID 2283115; active means hit-call score of the fitted dose curve at least 0.9, where 1 is the maximum). The procedure, abridged:
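Cell-free recombinant rat enzyme with fluorogenic substrate, read by fluorescence intensity 1 hour after dosing. Loss of signal versus acetonitrile negative control; primary screen at 10 uM in duplicate, actives followed in concentration series.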

From PubChem BioAssay (EPA / NIEHS) come the findings set out here.

The structures appear in SMILES notation. Results filed as inconclusive are left out. Where a structure was tested more than once in an assay, its records may differ in their call. Calls of active or inactive are those of the source. How the source made its calls, unless noted: active means hit-call score of the fitted dose curve at least 0.9, where 1 is the maximum; inactive means score below 0.9.

Sequence of human CYP2B6, CYP2B6 (gene 1555) (P20813 whole entry, looked up): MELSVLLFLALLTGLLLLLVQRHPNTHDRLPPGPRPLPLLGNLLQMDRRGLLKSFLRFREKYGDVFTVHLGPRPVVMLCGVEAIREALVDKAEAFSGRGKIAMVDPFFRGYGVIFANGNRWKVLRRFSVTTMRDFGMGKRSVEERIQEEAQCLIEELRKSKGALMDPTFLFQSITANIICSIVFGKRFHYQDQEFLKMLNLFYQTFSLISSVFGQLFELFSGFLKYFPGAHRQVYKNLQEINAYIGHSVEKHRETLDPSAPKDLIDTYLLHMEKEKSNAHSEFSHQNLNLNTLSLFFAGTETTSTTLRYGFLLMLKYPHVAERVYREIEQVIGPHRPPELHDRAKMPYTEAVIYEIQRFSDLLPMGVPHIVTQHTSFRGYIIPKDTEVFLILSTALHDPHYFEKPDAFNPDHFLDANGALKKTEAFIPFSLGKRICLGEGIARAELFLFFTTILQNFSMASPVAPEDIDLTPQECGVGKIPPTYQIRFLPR
Sequence of Cytochrome P450 2C18 (Homo sapiens) (P33260 whole entry, looked up): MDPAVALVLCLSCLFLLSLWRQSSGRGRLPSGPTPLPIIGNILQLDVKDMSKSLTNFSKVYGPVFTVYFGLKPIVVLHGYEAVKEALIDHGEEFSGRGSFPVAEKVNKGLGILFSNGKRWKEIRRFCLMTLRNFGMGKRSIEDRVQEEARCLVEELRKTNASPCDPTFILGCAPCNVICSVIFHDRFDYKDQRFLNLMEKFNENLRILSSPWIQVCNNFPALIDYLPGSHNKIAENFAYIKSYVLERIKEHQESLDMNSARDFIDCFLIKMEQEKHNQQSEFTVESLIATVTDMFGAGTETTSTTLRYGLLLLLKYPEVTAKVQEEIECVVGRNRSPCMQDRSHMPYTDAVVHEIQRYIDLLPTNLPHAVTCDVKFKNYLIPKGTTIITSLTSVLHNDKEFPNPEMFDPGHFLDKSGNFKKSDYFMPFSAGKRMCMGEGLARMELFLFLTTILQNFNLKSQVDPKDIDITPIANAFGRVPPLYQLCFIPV
Sequence of human CYP19A1, CYP19A1 (gene 1588) (P11511 whole entry, looked up): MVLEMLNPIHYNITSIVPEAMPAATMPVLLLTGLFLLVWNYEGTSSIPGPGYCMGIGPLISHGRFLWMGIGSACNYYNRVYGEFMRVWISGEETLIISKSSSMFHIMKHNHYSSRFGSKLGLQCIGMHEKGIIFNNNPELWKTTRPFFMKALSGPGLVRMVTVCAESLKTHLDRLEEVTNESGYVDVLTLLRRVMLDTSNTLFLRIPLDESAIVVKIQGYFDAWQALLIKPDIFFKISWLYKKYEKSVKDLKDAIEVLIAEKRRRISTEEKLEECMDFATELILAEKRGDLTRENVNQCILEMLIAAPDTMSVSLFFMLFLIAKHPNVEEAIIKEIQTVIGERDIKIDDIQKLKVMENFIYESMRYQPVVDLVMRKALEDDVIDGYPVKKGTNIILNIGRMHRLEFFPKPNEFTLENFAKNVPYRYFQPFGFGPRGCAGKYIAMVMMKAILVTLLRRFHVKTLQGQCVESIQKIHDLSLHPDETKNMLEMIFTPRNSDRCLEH
Sequence of human CYP2A6, CYP2A6 (gene 1548) (P11509 whole entry, looked up): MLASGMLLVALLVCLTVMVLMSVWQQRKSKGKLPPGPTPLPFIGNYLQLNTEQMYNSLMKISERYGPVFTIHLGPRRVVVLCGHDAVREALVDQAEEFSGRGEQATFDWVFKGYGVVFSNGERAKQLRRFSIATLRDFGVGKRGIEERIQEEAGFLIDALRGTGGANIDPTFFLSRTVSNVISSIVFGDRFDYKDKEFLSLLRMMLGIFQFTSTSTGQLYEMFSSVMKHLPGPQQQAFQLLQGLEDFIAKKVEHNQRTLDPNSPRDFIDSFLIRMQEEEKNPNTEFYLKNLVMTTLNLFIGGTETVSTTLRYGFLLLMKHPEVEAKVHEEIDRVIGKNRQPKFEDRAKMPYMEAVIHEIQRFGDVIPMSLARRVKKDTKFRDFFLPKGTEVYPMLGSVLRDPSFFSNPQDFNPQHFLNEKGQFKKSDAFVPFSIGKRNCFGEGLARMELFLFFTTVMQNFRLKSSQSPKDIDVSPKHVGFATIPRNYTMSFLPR
Sequence of rat CYP2A1, Cyp2a1 (gene 24894) (P11711 whole entry, looked up): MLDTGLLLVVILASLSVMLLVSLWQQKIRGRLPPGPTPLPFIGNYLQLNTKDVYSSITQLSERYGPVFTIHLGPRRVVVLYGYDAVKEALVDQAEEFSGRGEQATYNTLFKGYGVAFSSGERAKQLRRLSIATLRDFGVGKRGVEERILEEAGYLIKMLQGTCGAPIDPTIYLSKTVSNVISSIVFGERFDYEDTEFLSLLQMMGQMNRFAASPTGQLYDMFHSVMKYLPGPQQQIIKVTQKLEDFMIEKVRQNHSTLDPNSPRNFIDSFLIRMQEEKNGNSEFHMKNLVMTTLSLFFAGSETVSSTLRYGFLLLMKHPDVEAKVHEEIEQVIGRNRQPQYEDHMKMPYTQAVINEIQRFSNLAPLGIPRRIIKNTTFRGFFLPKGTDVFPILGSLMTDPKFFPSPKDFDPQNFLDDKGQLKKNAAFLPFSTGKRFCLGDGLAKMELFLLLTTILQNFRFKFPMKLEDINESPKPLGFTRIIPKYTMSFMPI
Sequence of human CYP2D6, CYP2D6 (gene 1565) (P10635 whole entry, looked up): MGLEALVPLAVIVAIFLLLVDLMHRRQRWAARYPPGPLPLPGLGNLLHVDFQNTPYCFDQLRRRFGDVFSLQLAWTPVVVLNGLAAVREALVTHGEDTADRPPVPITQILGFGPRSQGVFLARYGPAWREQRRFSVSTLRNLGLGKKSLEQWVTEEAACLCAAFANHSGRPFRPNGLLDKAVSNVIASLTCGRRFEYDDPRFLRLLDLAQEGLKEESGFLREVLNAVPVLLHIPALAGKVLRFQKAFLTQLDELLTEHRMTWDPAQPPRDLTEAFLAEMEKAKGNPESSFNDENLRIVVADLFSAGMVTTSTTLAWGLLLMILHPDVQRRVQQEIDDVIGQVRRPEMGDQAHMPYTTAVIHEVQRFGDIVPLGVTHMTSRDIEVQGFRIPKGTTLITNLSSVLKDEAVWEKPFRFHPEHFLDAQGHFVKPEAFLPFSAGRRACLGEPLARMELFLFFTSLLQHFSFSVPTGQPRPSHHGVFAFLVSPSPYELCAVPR
Sequence of human CYP2C8, CYP2C8 (gene 1558) (P10632 whole entry, looked up): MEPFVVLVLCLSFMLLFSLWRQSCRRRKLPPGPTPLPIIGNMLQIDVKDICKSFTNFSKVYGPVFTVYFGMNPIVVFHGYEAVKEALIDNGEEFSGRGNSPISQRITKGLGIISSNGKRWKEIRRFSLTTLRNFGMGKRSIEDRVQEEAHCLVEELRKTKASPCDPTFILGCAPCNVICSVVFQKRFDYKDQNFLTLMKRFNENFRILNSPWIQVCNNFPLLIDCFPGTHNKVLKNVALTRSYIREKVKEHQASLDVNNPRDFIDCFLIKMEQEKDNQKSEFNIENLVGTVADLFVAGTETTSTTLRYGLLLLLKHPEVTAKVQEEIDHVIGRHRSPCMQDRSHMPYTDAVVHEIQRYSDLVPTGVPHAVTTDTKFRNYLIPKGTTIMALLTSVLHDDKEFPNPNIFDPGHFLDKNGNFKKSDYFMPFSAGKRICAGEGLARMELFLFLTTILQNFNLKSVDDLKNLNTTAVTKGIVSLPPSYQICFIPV
Sequence of human CYP4F12, CYP4F12 (gene 66002) (Q9HCS2 whole entry, looked up): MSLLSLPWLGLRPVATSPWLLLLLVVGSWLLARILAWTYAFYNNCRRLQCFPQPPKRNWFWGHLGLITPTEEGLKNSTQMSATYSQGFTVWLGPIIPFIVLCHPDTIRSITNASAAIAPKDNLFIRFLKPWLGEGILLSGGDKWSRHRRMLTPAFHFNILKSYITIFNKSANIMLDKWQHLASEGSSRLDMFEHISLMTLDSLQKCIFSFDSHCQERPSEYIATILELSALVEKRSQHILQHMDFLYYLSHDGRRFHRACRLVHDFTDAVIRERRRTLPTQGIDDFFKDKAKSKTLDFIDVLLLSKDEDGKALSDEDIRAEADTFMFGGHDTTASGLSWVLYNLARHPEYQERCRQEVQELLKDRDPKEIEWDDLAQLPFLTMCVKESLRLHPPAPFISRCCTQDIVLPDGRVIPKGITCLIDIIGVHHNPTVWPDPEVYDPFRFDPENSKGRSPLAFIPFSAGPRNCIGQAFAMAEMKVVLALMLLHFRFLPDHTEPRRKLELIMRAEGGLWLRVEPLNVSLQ
Sequence of human CYP1A1, CYP1A1 (gene 1543) (P04798 whole entry, looked up): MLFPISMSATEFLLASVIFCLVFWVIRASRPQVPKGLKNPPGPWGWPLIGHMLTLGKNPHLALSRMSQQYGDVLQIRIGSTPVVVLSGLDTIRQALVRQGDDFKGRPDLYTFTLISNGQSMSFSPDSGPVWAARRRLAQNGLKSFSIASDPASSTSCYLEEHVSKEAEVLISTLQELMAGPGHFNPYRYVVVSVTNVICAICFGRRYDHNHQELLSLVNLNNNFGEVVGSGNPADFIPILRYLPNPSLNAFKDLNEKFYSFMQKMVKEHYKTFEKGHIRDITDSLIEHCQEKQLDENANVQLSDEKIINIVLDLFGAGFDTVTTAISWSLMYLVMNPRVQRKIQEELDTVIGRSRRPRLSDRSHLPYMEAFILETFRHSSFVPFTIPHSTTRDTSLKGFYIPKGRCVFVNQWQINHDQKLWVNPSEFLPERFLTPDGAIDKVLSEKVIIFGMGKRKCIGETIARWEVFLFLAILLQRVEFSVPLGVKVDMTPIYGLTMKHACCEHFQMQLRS
Sequence of Cytochrome P450 3A4 (Homo sapiens) (P08684 whole entry, looked up): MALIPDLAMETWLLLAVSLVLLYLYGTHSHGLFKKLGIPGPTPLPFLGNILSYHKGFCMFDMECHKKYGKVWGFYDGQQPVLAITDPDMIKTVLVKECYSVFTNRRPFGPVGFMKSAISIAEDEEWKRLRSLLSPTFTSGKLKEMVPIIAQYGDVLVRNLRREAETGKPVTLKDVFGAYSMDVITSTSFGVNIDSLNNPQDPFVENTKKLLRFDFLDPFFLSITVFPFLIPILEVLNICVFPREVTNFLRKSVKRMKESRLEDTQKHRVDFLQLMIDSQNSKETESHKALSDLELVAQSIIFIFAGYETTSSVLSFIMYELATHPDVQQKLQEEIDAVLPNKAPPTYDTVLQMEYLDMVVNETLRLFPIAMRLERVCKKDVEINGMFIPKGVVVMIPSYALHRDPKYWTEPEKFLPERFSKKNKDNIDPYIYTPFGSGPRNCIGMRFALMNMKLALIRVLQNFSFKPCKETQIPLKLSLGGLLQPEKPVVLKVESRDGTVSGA

In general, AC50 refers to the concentration at which the activity in the assay is half-maximal. Regarding `CN1CSC(=S)N(C)C1`, the concentration at half-maximal activity (AC50) in [1] is 31.6 µM (active); in assay [2], 14.4 µM (active); in assay [3], 20.2 µM (active); in [4] it was 5.99 µM (active); in assay [7], 10 µM (active); in [8] it was 4.32 µM (active). Besides, the concentration at half-maximal activity (AC50) in assay [9] is 10 µM (active). Moreover, the outcome in assay [5] and in [6] was inactive.

On to `CCOC1Oc2ccc(OS(C)(=O)=O)cc2C1(C)C` (stereo not drawn), for which the outcome in [1], in assay [4] and in assay [5] was inactive. For the same molecule, the concentration at half-maximal activity (AC50) in assay [2] is 25.9 µM (active); in [3] it was 10.1 µM (active); in [7], 5.43 µM (active); in assay [8] it was 5.65 µM (active); in assay [9], 3.56 µM (active).

Turning to `CC(C)N(C(=O)COc1nnc(C(F)(F)F)s1)c1ccc(F)cc1`, the outcome in [1], in assay [2], in assay [3] and in assay [5] was inactive. Further, the AC50 in [4] was 15.8 µM (active); in assay [8], 5.82 µM (active); in assay [9], 1.05 µM (active); in assay [10], 10 µM (active).

With `ClC1C(Cl)C(Cl)C(Cl)C(Cl)C1Cl` (stereo not drawn), the outcome in assay [1], in assay [2], in assay [3], in assay [4] and in assay [5] was inactive. In addition, the concentration at half-maximal activity (AC50) in [11] is 17.3 µM (active).

As to `O=S(=O)(O)C(F)(F)C(F)(F)C(F)(F)C(F)(F)C(F)(F)C(F)(F)C(F)(F)C(F)(F)F`, the result in assay [1], in assay [2], in assay [3], in assay [4], in assay [5] and in assay [12] was inactive. Besides, the call in assay [14] was inactive. In addition, the concentration at half-maximal activity (AC50) in assay [12] was 5.35 µM (active); in [8], 0.875 µM (active); in assay [13], 4.04 µM (active); in assay [9], 5.18 µM (active) [middle of 5 runs].

Consider `COP(=S)(OC)Oc1ccc([N+](=O)[O-])cc1`, for which the result in assay [1], in assay [12] and in assay [19] was inactive. For the same molecule, the concentration at half-maximal activity (AC50) in assay [2] was 11.5 µM (active); in assay [3], 20 µM (active); in assay [4] it was 21.9 µM (active); in assay [5] it was 21.7 µM (active); in assay [6], 2.85 µM (active); in assay [15], 6.61 µM (active). In addition, the AC50 is 0.547 µM (active) in assay [7]; 1.06 µM (active) in assay [16]; 2.7 µM (active) in assay [8]; 2.25 µM (active) in assay [17]; 4.79 µM (active) in assay [18]; 0.25 µM (active) in [9]. The AC50 in assay [10] was 7.12 µM (active).
